Inconclusive results are not listed. Calls of active or inactive are those of the source. The call rests on the fitted dose curve; in most records, active means well fitted inhibition curve with a large enough effect; inconclusive means small, poorly fitted or top-dose-only effect, or effect the other way, or another doubt; inactive means no such curve, though single readings can be large or run the other way.
Test: Confirmation Concentration-Response Assay for lipid storage modulators; further: nearly all actives have a fitted effect of over 80% in size
Conditions: Drosophila S3 cells, lipid droplet BODIPY/CellTracker ratio, 18-24 h; series mostly up to 46.1 µM
Procedure, shortened: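 Cells at 5,000/well received compound as a titration plus oleic acid (added as 400 uM solution) and were incubated 18–24 h at 24 °C. BODIPY 493/503 lipid signal and CellTracker Red cell count were read by 488-nm laser-scanning cytometry. Activity was normalised to 20 uM Triacsin C.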
Potency means the concentration at half of the fitted maximal effect.

With `CCCCCCCCCC[n+]1cccc2c3ccccc3ccc21` the Potency was 1.77 µM (active).

For `COC(=O)c1ccccc1NC(=O)c1ccc(F)cc1F`, the Potency was 1.41 µM [activator] (active).

For `CCCc1ccc(-c2csc(NC(=O)Cc3cccs3)n2)cc1`, the Potency was 1.58 µM (active).

In the case of `COc1ccc(CCNC(=O)CSc2nc(O)cc(=O)[nH]2)cc1OC`, the Potency is reported as “inactive”.

In the case of `Cc1cc(N2CCCC2=O)cc(C)c1S(=O)(=O)NCCOc1ccc(C(C)(C)C)cc1`, the Potency is reported as 3.97 µM (active).

With `CC(Oc1ccc2oc3ccccc3c2c1)C(=O)NC12CC3CC(CC(C3)C1)C2` (configuration not stated) the Potency was 0.705 µM (active).

In the case of `CCOc1ccc(CCNC(=O)COC(=O)/C=C/c2ccc(C)o2)cc1OCC`, the Potency is reported as 0.499 µM (active).

For `COc1ccc(CCNC(=O)CCCCCNc2nc(=S)[nH]c3ccccc23)cc1OC`, the Potency was 2.5 µM (active).

With `O=C(Nc1cccc(S(=O)(=O)N2CCCCC2)c1)c1ccccc1NS(=O)(=O)c1ccc(F)cc1` the Potency was 28.1 µM (active).

With `COc1ccc(N=NC2C(=O)N(c3ccccc3)N=C2C)cc1` (configuration not stated) the Potency was 14.1 µM (active).

For `COc1cc(NC(=O)COc2ccccc2[N+](=O)[O-])ccc1NC(=O)c1cccs1`, the Potency was 17.7 µM (active).

For `Cc1ccc(NC(=O)CNC(=O)CC23CC4CC(CC(C4)C2)C3)c(O)c1`, the Potency was 2.23 µM (active).

For `Nc1c(C(=O)C2CC2)sc2nc(-c3ccccc3)cc(C(F)(F)F)c12`, the Potency was 1.58 µM (active).

In the case of `CCc1cccc2cc3c(N)c(C(=O)Nc4ccc(S(=O)(=O)N5CCCC5)cc4)sc3nc12`, the Potency is reported as 9.96 µM (active).

In the case of `CNC(=O)c1sc2nc(-c3ccc(OC)cc3)cn2c1C`, the Potency is reported as 15.8 µM (active).

For `CSCC(=O)NC1CCCc2c1cnn2-c1cc(F)cc(F)c1` (configuration not stated), the Potency was 2.5 µM (active).

In the case of `CCOc1ccc(CCNC(=O)COC(=O)c2ccc(OC(C)C)cc2)cc1OCC`, the Potency is reported as 0.158 µM (active).

With `CCOc1ccc(CCNC(=O)c2cc3sccc3n2CC)cc1OCC` the Potency was 0.199 µM (active).

With `Cc1ccc(S(=O)(=O)NCCC2=CCCCC2)cc1C(N)=O` the Potency was 22.3 µM (active).

In the case of `CCNC(=O)NC1(C(=O)N2CCC(Cc3ccccc3)CC2)CCCCC1`, the Potency is reported as “inactive”.

With `COC(=O)c1cc(C)sc1NC(=O)C1CC(=O)NN1Cc1ccccc1` (configuration not stated) the Potency was 1.41 µM (active).

With `O=C(COC(=O)c1ccc(CO)cc1)NCc1cccs1` the Potency was “inactive”.

In the case of `COc1ccc(CCNC(=O)CSc2ccc3ccccc3c2)cc1OC`, the Potency is reported as 1.41 µM (active).

With `COc1cc2c(cc1NC(=S)NC(=O)c1c(OC)cccc1OC)oc1ccccc12` the Potency was 2.17 µM (active).

In the case of `COc1ccc(CCNC(=O)Cn2nnc(-c3ccc(N(C)C)cc3)n2)cc1OC`, the Potency is reported as 0.705 µM (active).

In the case of `COc1ccc(-c2nc(C)ncc2N=Nc2ccccc2)cc1`, the Potency is reported as 25 µM (active).

In the case of `CCOc1ccc(CCNC(=O)COC(=O)c2cccs2)cc1OCC`, the Potency is reported as 3.15 µM (active).

For `O=C(CCC1CCCN(C(=O)c2ccc3c(c2)OCCO3)C1)NCc1ccccc1F` (configuration not stated), the Potency was 2.23 µM (active).

For `COc1ccc(CCNC(=O)c2ccc(N(C)S(=O)(=O)c3ccc(C)cc3)cc2)cc1OC`, the Potency was 14.1 µM (active).

In the case of `O=C(NCc1ccccc1)NC1(C(=O)N2CCCC2)CCCCC1`, the Potency is reported as “inactive”.

For `Cc1cccc(OCc2nnc(SCC(=O)N3c4ccccc4CC3C)n2C)c1C` (configuration not stated), the Potency was 6.28 µM (active).

With `CCOc1ccc(CCNC(=O)Cn2cccc2C(=O)c2ccccc2C)cc1OCC` the Potency was 4.99 µM (active).

With `Cn1cc(CNCc2ccc(OC(F)(F)F)cc2)c(-c2ccc3c(c2)OCCO3)n1` the Potency was 6.28 µM (active).

With `COc1cccc2cc(-c3nnc(SCC(=O)Nc4nc(C)cs4)n3C)oc12` the Potency was 1.99 µM (active).

In the case of `CC(C)(C)c1cc[n+](C2=C([O-])c3ccccc3C(=O)/C2=N\S(=O)(=O)c2cccs2)cc1`, the Potency is reported as 28.1 µM (active).

With `CCOC(=O)c1cc2c(ccn2-c2ccc(F)cc2)n1CC(=O)N(CC)CC` the Potency was 2.17 µM (active).

With `CCn1c(Cc2ccc(OC)cc2)nnc1SCC(=O)Nc1cccc(C(=O)OC)c1` the Potency was “inactive”.

— PubChem BioAssay AID1569 (National Center for Advancing Translational Sciences (NCATS), 2009)
